HTR5A inv ag – counter-screen for OPRM1-OPRD1 inverse agonists: human HTR5A inverse agonism; P47898; HTR5A cell line, luminescence; inhibition, % at 9.3 µM; 0.083% of 340,000 active; in the data active = inhibition mostly above about 23%, no sharp cut-off; inactive = mostly below about 18%;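 note: 0% = cells with DMSO and 100% = no-cell wells with DMSO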
HTR5A ag – HTR5A agonism, opioid heterodimer counter-screen; 0.61% of 340,000 active; HTR5A agonist assay, luminescence, cell-based; activation, % at 9.3 µM; P47898; AID 504692; in the data active = activation mostly above about 9.5%, no sharp cut-off; inactive = mostly below about 7.6%;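 note: 0% = cells with vehicle only and 100% = reference agonist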
OPRM1-OPRD1 inv – mu-delta opioid heterodimer inverse agonism; P35372+P41143; cell-based MOR-DOR heterodimer luminescence; inhibition, % at 9.3 µM; 0.21% of 340,000 active; AID 504357; in the data active = inhibition above about 22%, passing the limit was not always enough;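 note: 0% = cells with DMSO and 100% = wells without cells with DMSO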
Target sequence (P35372 whole entry, looked up): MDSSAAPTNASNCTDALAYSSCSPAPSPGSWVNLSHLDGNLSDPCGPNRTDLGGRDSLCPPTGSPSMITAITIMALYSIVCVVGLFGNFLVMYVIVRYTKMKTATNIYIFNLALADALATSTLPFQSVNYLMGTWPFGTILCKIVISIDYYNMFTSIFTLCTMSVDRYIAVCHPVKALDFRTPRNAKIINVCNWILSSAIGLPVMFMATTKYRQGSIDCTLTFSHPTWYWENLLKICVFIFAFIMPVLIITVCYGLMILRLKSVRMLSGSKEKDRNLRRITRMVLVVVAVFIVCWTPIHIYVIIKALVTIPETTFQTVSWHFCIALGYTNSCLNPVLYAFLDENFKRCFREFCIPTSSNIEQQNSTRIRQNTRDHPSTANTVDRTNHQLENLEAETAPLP
Target sequence (P41143 whole entry, looked up): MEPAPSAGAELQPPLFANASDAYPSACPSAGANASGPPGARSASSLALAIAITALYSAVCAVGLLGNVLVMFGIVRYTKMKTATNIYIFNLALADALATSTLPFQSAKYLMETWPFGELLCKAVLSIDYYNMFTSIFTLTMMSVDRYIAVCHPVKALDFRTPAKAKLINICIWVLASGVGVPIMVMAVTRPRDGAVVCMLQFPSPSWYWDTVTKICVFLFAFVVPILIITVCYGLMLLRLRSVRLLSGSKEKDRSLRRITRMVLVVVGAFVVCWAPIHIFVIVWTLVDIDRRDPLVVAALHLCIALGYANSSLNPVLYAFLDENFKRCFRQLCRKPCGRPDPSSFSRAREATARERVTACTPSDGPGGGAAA
MOR-DOR ag – OPRM1-OPRD1 heterodimerization agonism; P35372+P41143; cells, luminescence; activation, % at 9.3 µM; 0.3% of 340,000 active;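 note: 0% = vehicle-treated cells and 100% = reference agonist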
OPRM1-D1 ag cf – OPRM1-OPRD1 heterodimer agonism, confirmation | shares compounds with MOR-DOR ag | cells, MOR-DOR heterodimerization, luminescence complementation | activation, % at 9.3 µM | 45% of 830 active | AID 504904;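 note: 0% = vehicle-treated cells and 100% = reference agonist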
HTR5A ag ctr2 – counter-screen for OPRM1-OPRD1 agonists: human HTR5A agonism; shares compounds with MOR-DOR ag; HTR5A agonist counterscreen, cell luminescence; activation, % at 9.3 µM; 8% of 830 active; in the data active = activation above about 17%;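 note: 0% = vehicle-treated cells and 100% = reference agonist response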
The depositor's hits bear a star; i = inactive; · = not tested or not shown; ! = repeats disagree. Compounds with a hit are over-represented: about 1.1% of the library has one in this group of screens. Cut-off read from the data, not from the text of the source, unless noted: active = activation above about 18%; inactive = the rest.

SMILES	HTR5A inv ag	HTR5A ag	OPRM1-OPRD1 inv	MOR-DOR ag	OPRM1-D1 ag cf	HTR5A ag ctr2
Cc1c2cnn(CC(=O)Nc3c(F)c(F)cc(F)c3F)c(=O)c2c(C)n1Cc1ccccc1F	-14	5	-178	35*	34*	31*
O=C(Nc1ccccc1)C(=O)Nc1ccc2c(c1)N(C(=O)C1CC1)CCC2	-12	4	-7	1	·	·
Cc1cc(C(=O)CSc2ccc3c(c2)OCCO3)c(C)n1C1CC1	-8	-2	0	0	·	·
CC(=O)C(Sc1nc(N(C)C)nc(N(C)C)n1)C(=O)Nc1ccccc1 (stereo not given)	-4	-2	-5	1	·	·
Cc1c(NC(=S)/C=C2\N(C)c3ccccc3C2(C)C)c(=O)n(-c2ccccc2)n1C	-26	2	12	-2	·	·
CC1CCC(C(C)C)C(OC(=O)COC(=O)c2cc(O)ccc2N)C1 (stereo not given)	-44	7	-134	24*	0	-10
Cc1onc(-c2c(F)cccc2Cl)c1C(=O)N=C(N)N1CCCC1	11	-5	0	0	·	·
Cc1ccc(CNC(=O)Cn2nnc3ccccc3c2=O)cc1	-9	3	6	-1	·	·
Cc1ccc(NC(=O)NCC(c2ccccc2)N(C)C)cc1 (stereo not given)	8	-2	i	353*	23*	17*
Cn1c(-c2c(N)n(CCc3ccccc3)c3nc4ccccc4nc23)nc2ccccc21	-14	4	i	250*	235*	6
O=c1c2ccc(Cl)cc2[nH]c(=S)n1Cc1cccnc1	18	-8	-297	62*	54*	0
CC(=O)Nc1ccc(NC(=O)Nc2ccc3c(c2)N(C)C(=O)CS3)cc1	-5	2	-150	21*	3	2
C=CC[C@@H](CC(=O)N(CCO)Cc1ccccc1)C(=O)N[C@@H](COC(=O)[C@@H](CC=C)CC(=O)OC(C)(C)C)Cc1c[nH]c2ccccc12	-54	9	-131	29*	2	-3
O=C(CN1C(=O)c2ccccc2C1=O)Nc1cccc(S(=O)(=O)Nc2ccccc2Cl)c1	-8	2	-5	1	·	·
CN1CCN(Cc2nc3ccccc3c(=O)n2Cc2nc(-c3ccccc3F)cs2)CC1	-34	10	-20	4	·	·
O=[N+]([O-])c1cccc(C=NNC(=S)NC23CC4CC(CC(C4)C2)C3)c1	-5	1	2	0	·	·
c1ccc(CN2CCN(C(c3ccccc3)c3ccccc3)CC2)cc1	-15	-3	-131	26*	19*	-4
Cc1ccnc(NC(=O)c2ccccc2[N+](=O)[O-])c1	10	8	2	0	·	·
Cc1ccc(NC(=O)c2cc(-c3ccc(F)cc3)on2)cc1C	-13	5	12	-2	·	·
O=c1[nH]c(=O)n(CCCc2ccccc2)cc1-c1ccccc1	5	-1	-4	1	·	·
C=CCN1C(=O)CS/C1=N\S(=O)(=O)c1ccc(Cl)cc1	-11	4	9	-1	·	·
O=C(NC1CCCCC1)c1ccc([N+](=O)[O-])o1	-7	4	-25	4	·	·
Nc1ccc2c(c1)C(=O)C(=O)c1ccccc1-2	-11	4	-125	25*	0	1
Cc1cccc(CC(Cc2nc3ccccc3[nH]2)c2nc3ccccc3[nH]2)c1 (stereo not given)	12	-5	-109	18*	2	-4
CNC(=O)C1CCN(S(=O)(=O)c2c(C)noc2/C=C/c2ccccc2F)CC1	-14	-4	12	-2	·	·
SMILES	HTR5A inv ag	HTR5A ag	OPRM1-OPRD1 inv	MOR-DOR ag	OPRM1-D1 ag cf	HTR5A ag ctr2
O=S(=O)(NC1CC1)c1ccc(S(=O)(=O)N2CCCC3(CCCCC3)C2)cc1	-22	6	-227	40*	32*	2
COc1ccc(NC(=O)CSc2nc3nc(C)cc(C)n3n2)cc1	-11	4	9	-1	·	·
COc1ccc(Cl)cc1NS(=O)(=O)c1cccc(C(=O)NC2CCN(Cc3ccccc3)CC2)c1	1	0	-76	18*	26*	1
CCN(CC)Cc1c(C(=O)N2CCc3ccccc3C2)nc2ccc(Cl)cn12	3	-1	13	-2	·	·
COc1ccc(NC(=O)c2cc3ccccc3o2)cc1S(=O)(=O)N1CCCCC1	-15	4	-106	21*	2	0
CCOC(=O)c1ccc(N2C(=O)C3C(/C=C/c4ccccc4)OC4(C(=O)c5ccccc5C4=O)C3C2=O)cc1 (stereo not given)	12	-4	13	-2	·	·
CCOC(=O)C1=C(C)N(CCCC(=O)O)C(=O)NC1c1ccccc1OS(=O)(=O)c1ccccc1[N+](=O)[O-] (stereo not given)	-8	3	-324	56*	10	9
COC(=O)C(Cc1cccc(C)n1)(c1ccccc1)c1ccccc1	0	0	i	113*	153*	2
CCOC(=O)C1(CC2CCCCO2)CCN(Cc2cc(F)ccc2-n2cccn2)CC1 (stereo not given)	0	-4	-298	61*	66*	2
Cc1nnc(C)n1/N=C/c1ccc(-c2ccccc2)cc1	11	3	14	-3	·	·
Cc1ccc(S(=O)(=O)NN=C2CCC(C(C)(C)C)CC2)cc1[N+](=O)[O-] (stereo not given)	-36	10	6	-1	·	·
COc1ccc(C(=O)NCCc2ccccc2F)cc1OC1CCN(C(C)=O)CC1	-7	3	14	-3	·	·
CCOC(=O)C1(CC2CCCCO2)CCN(Cc2nccn2-c2cccc(C)c2)CC1 (stereo not given)	6	4	-64	13	·	·
O=C(C[n+]1cnn(CC(=O)c2ccc(Cl)cc2Cl)c1)c1ccc([N+](=O)[O-])cc1	-14	4	-298	54*	5	4
CCOC(=O)c1c(NC(=O)CSc2nnc3c(Cl)cc(Cl)cn23)sc2c1CCC2	-27	4	-4	1	·	·
CCOc1cc(C(=O)CSc2nnc(CNc3ccc(Cl)cc3)o2)ccc1NC(=O)CC	-53	30*	-370	65*	77*	25*
O=C(CN1CCN(S(=O)(=O)c2ccc(Cl)cc2)CC1)NC1CCCC1	0	0	3	-1	·	·
CCOC(=O)C1(Cc2ccccc2)CCN(Cc2cn[nH]c2-c2ccccc2)CC1	-3	5	-260	36*	1	23*
CCSc1nnc2c(n1)OC1(CCCC1)Nc1ccccc1-2	3	-1	4	-1	·	·
COC(=O)c1ccc(Oc2c(Cl)cccc2[N+](=O)[O-])cc1	-20	9	-15	3	·	·
Cc1ccc2nc(Cl)c3cc(C(=O)N(CCN(C)C)Cc4ccco4)sc3c2c1	3	-1	-156	32*	1	3
CCOc1ccc(S(=O)(=O)Nc2cccc(C(=O)NCC(c3ccccc3)N(C)C)c2)cc1 (stereo not given)	2	-5	-313	58*	52*	-3
Oc1ccc(-c2csc(Nc3ncccn3)n2)cc1	-18	6	-110	23*	-2	-3
